Inhibition of binding data for 1 molecule are collected here from PubChem BioAssay AID743088 (The Scripps Research Institute Molecular Screening Center, 2013).

The assay relates to Potassium Channel KATP. As to the kind of experiment: radioligand displacement at 30 receptors – biochemical, Panlabs HitProfilingScreen, selectivity assay for AVPR1a antagonist project, profiling panel (AID 743088). Particulars: 30 targets, at 10 µM, hits give high values. (In general: In a radioligand displacement assay an active substance lowers the binding of a labelled ligand.)

A number with no mark means an inactive call.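 Rule for the calls: active = binding inhibited by at least 50%, or stimulated by at least 50%, shown as inhibition of -50% or lower; inactive = the rest.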

For the molecule `O=C(C1CCN(c2ccc(Cl)cn2)CC1)N(CC1CC1)c1ccc(Cl)cc1`, the inhibition of binding was 19%.
